Inconclusive results are not listed. Active and inactive are the calls of the source. How the source made its calls: active means hit-call score of the fitted dose curve at least 0.9, where 1 is the maximum; inconclusive means response in the unintended direction; inactive means score below 0.9.

Sequence of Estrogen-related receptor gamma (Homo sapiens) (P62508 whole entry, looked up): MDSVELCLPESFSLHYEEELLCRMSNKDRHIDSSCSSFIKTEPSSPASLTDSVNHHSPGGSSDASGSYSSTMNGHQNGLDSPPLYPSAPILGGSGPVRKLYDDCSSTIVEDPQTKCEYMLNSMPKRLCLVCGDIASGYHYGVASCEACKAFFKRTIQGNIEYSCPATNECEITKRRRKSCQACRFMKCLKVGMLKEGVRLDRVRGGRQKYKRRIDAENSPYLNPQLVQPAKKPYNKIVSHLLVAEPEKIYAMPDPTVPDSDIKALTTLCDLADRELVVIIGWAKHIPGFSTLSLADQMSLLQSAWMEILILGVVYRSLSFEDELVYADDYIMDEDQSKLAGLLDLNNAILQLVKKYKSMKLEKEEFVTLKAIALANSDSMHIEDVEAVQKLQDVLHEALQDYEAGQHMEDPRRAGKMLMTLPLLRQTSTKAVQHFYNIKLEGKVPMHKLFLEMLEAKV

The assay has as its target Estrogen-related receptor gamma (Homo sapiens) (UniProt P62508). The experiment in a line: ATG_ERRg_TRANS: Attagene TRANS-FACTORIAL HepG2 Assay for human Estrogen-Related Receptor gamma (ERRg) (AID 2282977).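 Further: hits increase reporter signal over DMSO so potencies reflect activators.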 As to conditions: HepG2 Attagene TRANS reporter, ERRg transactivation. As to the method:
ATG_TRANS is a cell-based, multiplexed-readout assay that uses HepG2, a human liver cell line, with measurements taken at 24 hours after chemical dosing in a 24-well plate.ATG_ERRg_TRANS is one of 30 assay component(s) measured or calculated from the ATG_TRANS assay. It is designed to make measurements of mRNA induction, a form of inducible reporter, as detected with fluorescence intensity signals by Reverse transcription polymerase chain reaction (RT-PCR) and Capillary electrophoresis technology.Data from the assay component ATG_ERRg_TRANS was analyzed into 1 assay endpoint. This assay endpoint, ATG_ERRg_TRANS, was analyzed in the positive analysis fitting direction relative to DMSO as the negative control and baseline of activity. Using a type of inducible reporter, measures of mRNA for gain-of-signal activity can be used to understand the reporter gene at the transcription factor-level as they relate to the gene ESRRG. Furthermore, this assay endpoint can be referred to as a primary readout, because this assay has produced multiple assay endpoints where this one serves a reporter gene function. To generalize the intended target to other relatable targets, this assay endpoint is annotated to the nuclear receptor intended target family, where the subfamily is steroidal.
Human liver HepG2 cells are transiently transfected with multiple reporter transcription units (MRTUs) in 6-well plates using FuGene 6 reagent (Roche; 3 ml FuGene/1 mg DNA). The MRTU constructs are regulated by a cis-regulating element (promoter). […] A major difference between the CIS and TRANS system is that in CIS activities of endogenous TFs are measured, whereas the TRANS assay evaluates changes in activities of exogenous, chimeric NR-Gal4 proteins. […] At the end of 24 hour incubation, total RNA was isolated using TriZol reagent (Invitrogen). The isolated RNA is then reverse-transcribed using oligo(dT) primer and Mo-MLV reverse transcriptase (Invitrogen) with DNAse I (Ambion) treatment for 30 min. The one-tenth of the produced cDNA was amplified by PCR using Taq DNA polymerase (Invitrogen) and two reporter sequence-specific primers. The PCR products were fluorescently labeled by primer extension with 6-arboxyfluorescein (6-FAM) 5'-labeled reporter sequence-specific primer (2 min at 95 C, 20 s at 68 C and 10 min at 72 C) and these products were digested with 5U of HpaI (New England Biolabs) for 2h at 37 C. The fragments were purified using Qiaquick PCR columns (Qiagen), analyzed on an ABI 3130xL genetic analyzer (Applied Biosystems) with peak positions identified by using a set of X-rhodamine (ROX)-labeled MapMarker1000 molecular weight standards (BioVentures). The raw capillary electrophoresis data was processed using Attagraph software (Attagene).
Turning to `CCCCC(C#N)(Cn1cncn1)c1ccc(Cl)cc1` (configuration not stated), the compound was called inactive.
For `N#CN=C1SCCN1Cc1ccc(Cl)nc1` the value was “inactive”; for `CCOC(=O)C(C)OC(=O)c1cc(Oc2ccc(C(F)(F)F)cc2Cl)ccc1[N+](=O)[O-]` (configuration not stated), “inactive”; for `CC1(C)C(C(=O)OC(C#N)c2cccc(Oc3ccccc3)c2)C1(C)C` (configuration not stated), “inactive”.
For `COc1cc(OC)nc(NC(=O)NS(=O)(=O)c2ncccc2OCC(F)(F)F)n1` the value was “inactive”; for `COCC(=O)N(c1c(C)cccc1C)C(C)C(=O)OC` (configuration not stated), “inactive”; for `CCOc1cc(C(C)(C)C)ccc1C1COC(c2c(F)cccc2F)=N1` (configuration not stated), “inactive”.
For `O=C1C2CC=CCC2C(=O)N1SC(Cl)(Cl)Cl` (configuration not stated) the value was “inactive”.
As for `N#Cc1c[nH]cc1-c1cccc2c1OC(F)(F)O2`, the result was inactive.
The same measure for `C=CCOC(=O)C(C)(C)OC(=O)c1cc(-n2c(=O)cc(C(F)(F)F)n(C)c2=O)ccc1Cl`: “inactive”.
Consider `COP(=S)(OC)SCn1nnc2ccccc2c1=O`, for which the outcome was inactive.
Turning to `Nc1c(Cl)c(F)nc(OCC(=O)O)c1Cl`, the outcome was inactive.
For `CCCCC(O)(Cn1cncn1)c1ccc(Cl)cc1Cl` (configuration not stated) the value was “inactive”.
The same measure for `CS(=O)(=O)c1cc(C(F)(F)F)ccc1C(=O)c1cnoc1C1CC1`: “inactive”.
The same measure for `O=C(Nc1ccccc1-c1ccc(Cl)cc1)c1cccnc1Cl`: “inactive”.
In the case of `COP(=O)(OC)O/C(C)=C/C(=O)N(C)C`, the outcome was inactive.
The same measure for `COc1ccc(-c2ccccc2)cc1NNC(=O)OC(C)C`: “inactive”.
Take `CCNC(=O)NC(=O)C(C#N)=NOC`: the outcome was inactive.
For `COC(=O)N(C(=O)N1CO[C@@]2(C(=O)OC)Cc3cc(Cl)ccc3C2=N1)c1ccc(OC(F)(F)F)cc1` the value was “inactive”.
As to `CCCCOCN(C(=O)CCl)c1c(CC)cccc1CC`, the outcome was inactive.
For `CCOc1nc(C(Cl)(Cl)Cl)ns1` the value was “inactive”; for `CC(C)Oc1cccc(NC(=O)c2ccccc2C(F)(F)F)c1`, “inactive”.
With `CCC(C)n1c(=O)[nH]c(C)c(Br)c1=O` (configuration not stated), the outcome was inactive.
The same measure for `CC(C)N1C(=O)c2ccccc2NS1(=O)=O`: “inactive”.
Take `N#Cc1c(Cl)cccc1Cl`: the compound was called inactive.
For `COC(=O)c1c(C(F)F)nc(C(F)(F)F)c(C2=NCCS2)c1CC(C)C` the value was “inactive”; for `COC(=O)NS(=O)(=O)c1ccc(N)cc1`, “inactive”.
The same measure for `Cc1cc(C)nc(Nc2ccccc2)n1`: “inactive”.
The same measure for `COP(=S)(OC)Oc1ccc([N+](=O)[O-])c(C)c1`: “inactive”; for `CN=C=S`: “inactive”; for `CC(C)NC(=O)N1CC(=O)N(c2cc(Cl)cc(Cl)c2)C1=O`: “inactive”.
Consider `CC(C)N1C(=O)N(c2ccccc2)CSC1=NC(C)(C)C`, for which the result was inactive.

The values above are taken from PubChem BioAssay (EPA / NIEHS).
